From PubChem BioAssay (EPA / NIEHS)
Several values for one entry are separate records, joined by “and”; a condition that tells them apart may be missing. Equal values may be shown once. Activity calls are given as the source filed them. Rule for the calls: active = hit-call score of the fitted dose curve at least 0.9, where 1 is the maximum; inactive = score below 0.9.

read-out: Vascular cell adhesion molecule 1 (VCAM1), VCAM1 (gene 7412); experiment: BSK_hDFCGF_VCAM1: BioMAP Diversity Plus: hDFCGF Assay for Vascular cell adhesion molecule 1 (VCAM1) Biomarker Activity (AID 2283065); conditions: primary human foreskin fibroblasts; actives raise or lower the signal
Procedure: BSK_hDFCGF is a cell-based, multiplexed-readout assay that uses foreskin fibroblast, a human skin primary cell, with measurements taken at 24 hours after chemical dosing in a 96-well plate.BSK_hDFCGF_VCAM1 is an assay component measured in the BSK_hDFCGF assay. It measures VCAM-1 antibody related to regulation of gene expression using ELISA technology.Data from the assay component BSK_hDFCGF_VCAM1 was analyzed into 1 assay endpoint. This assay endpoint, BSK_hDFCGF_VCAM1, was analyzed with bidirectional fitting relative to DMSO as the negative control and baseline of activity. Using a type of binding reporter, gain or loss-of-signal activity can be used to understand changes in the signaling as they relate to the gene VCAM1. Furthermore, this assay endpoint can be referred to as a primary readout, because this assay has produced multiple assay endpoints where this one serves a signaling function. To generalize the intended target to other relatable targets, this assay endpoint is annotated to the cell adhesion molecules intended target family, where the subfamily is Immunoglobulin CAM.
The levels of cell surface (or secreted, indicated by the prefix "s") biomarker endpoints were measured by ELISA. Overt cytotoxicity to cells in confluent adherent cultures (all systems other than the BT system) was assessed by measuring total protein levels using sulforhodamine B (SRB) staining in parallel cultures at the time of biomarker measurements, indicated as SRB endpoints. For proliferation assays for adherent cell types, individual cell types are cultured at sub-confluence and relative cell numbers quantified by SRB staining at time points optimized for each system (48 h: 3C and CASM3C systems; 72 h: BT and HDF3CGF systems; 96 h: SAg system). SRB was performed by staining cells with 0.1% SRB after fixation with 10% TCA and reading wells at 560 nm.Viability and proliferation of PBMC (T cells) was quantified by Alamar Blue reduction for the SAg and BT systems. For PBMC viability (referred to as PBMC Cytotoxicity within the assay endpoint names), cells were plated (75,000/well in a 96-well plate) and then chemical samples added for 1 h before addition of activators, SEB and TSST-1 (20 ng/mL final concentration each). Cells were incubated for 90 h. Then, Alamar Blue (20 uL/well) (Invitrogen, Cat DAL1100) was added for 6 h, and the plates were read with a fluorescence microplate reader at 546/580 nm (excitation/emission). For PBMC proliferation, cells were plated and activated as above but incubated for only 16 h prior to addition of Alamar Blue. Plates were read after 6 h.

Structure (SMILES)	outcome	AC50
OCC(F)(F)C(F)(F)C(F)(F)F	inactive	–
CCCCCCCCC(F)(F)C(F)(F)C(F)(F)C(F)(F)C(F)(F)C(F)(F)F	inactive	–
CCc1ccc(C(c2ccc(CC)cc2)C(Cl)Cl)cc1	–	14.2 µM (active)
C=CC(=O)OCC(F)(F)C(F)(F)C(F)(F)C(F)(F)C(F)(F)C(F)(F)C(F)(F)F	inactive	–
O=C(O)C(F)(F)C(F)(F)C(F)F	inactive	–
OCCCC(F)(F)C(F)(F)C(F)(F)F	inactive	–
OCCCC(F)(F)C(F)(F)C(F)(F)C(F)(F)C(F)(F)C(F)(F)C(F)(F)F	–	11 µM (active) and 9.2 µM (active)
CCCCOCCOCCOC(=O)CCCCC(=O)OCCOCCOCCCC	inactive	–
FC(F)(F)C(F)(F)C(F)(F)N(C(F)(F)C(F)(F)C(F)(F)F)C(F)(F)C(F)(F)C(F)(F)F	inactive	–
O=C(O)C(F)(F)C(F)(F)OC(F)(F)F	inactive	–
O=C(O)C(F)(OC(F)(F)C(F)(OC(F)(F)C(F)(F)C(F)(F)F)C(F)(F)F)C(F)(F)F (stereo not given)	inactive	–
CC(CCl)OP(=O)(OC(C)CCl)OC(C)CCl (stereo not given)	inactive	–
CCN(CC)c1ccc2c(C)cc(=O)oc2c1	–	30.5 µM (active)
FC(F)(F)C(F)(F)C(F)(F)CI	inactive	–
O=C(O)C(F)(F)C(F)(F)F	inactive	–
FC(F)(F)C(F)(F)C(F)(F)C(F)(F)C(F)(F)CCI	–	38.6 µM (active) and 32.6 µM (active)
C=C(C)C(=O)OCC(F)(F)C(F)(F)C(F)(F)F	inactive	–
CCCCNc1ccccc1	inactive	–
OCC(F)(F)C(F)(F)C(F)(F)C(F)(F)C(F)(F)C(F)(F)F	–	54.6 µM (active) and 46 µM (active)
O=C(O)C(F)(F)C(F)(F)C(F)(F)C(F)(F)F	inactive	–

Structure (SMILES)	outcome	AC50
O=C(O)C(F)(F)C(F)(F)C(F)(F)C(F)(F)C(F)(F)C(F)(F)C(F)(F)C(F)(F)Cl	–	46.8 µM (active) and 30 µM (active)
FC(F)(F)C(F)(F)CNCC(F)(F)C(F)(F)F	inactive	–
O[Si](c1ccccc1)(c1ccccc1)c1ccccc1	inactive	–
C=CC(F)(F)C(F)(F)C(F)(F)C(F)(F)C(F)(F)C(F)(F)C(F)(F)C(F)(F)C=C	inactive	–
N=C(N)C(F)(F)C(F)(F)C(F)(F)C(F)(F)C(F)(F)C(F)(F)C(F)(F)F	–	30 µM (active) and 18 µM (active)
CCCCCCCOC(=O)c1ccccc1C(=O)OCCCCCCC	inactive	–
CO[Si](OC)(c1ccccc1)c1ccccc1	inactive	–
FC(F)(F)C(F)(F)C(F)(F)C(F)(F)C(F)(F)C(F)(F)CCS	inactive	–
O=C(CC(=O)C(F)(F)C(F)(F)F)C(F)(F)F	inactive	–
NC(=O)C(F)(F)C(F)(F)C(F)(F)C(F)(F)F	inactive	–
O=C(Cl)C(F)(F)C(F)(F)C(F)(F)C(F)(F)C(F)(F)C(F)(F)C(F)(F)C(F)(F)F	–	50.4 µM (active) and 47.9 µM (active) and 47 µM (active)
O=S(=O)(OCCOC(F)(F)F)C(F)(F)F	inactive	–
FC(F)(F)C(F)(F)C(F)(F)C(F)(F)CCI	inactive	–
O=C(O)C(F)(OC(F)(F)C(F)(OC(F)(F)C(F)(OC(F)(F)C(F)(F)C(F)(F)F)C(F)(F)F)C(F)(F)F)C(F)(F)F (stereo not given)	inactive	–
FC(F)(F)C(F)(F)C(F)(F)C(F)(F)C(F)(F)C(F)(F)C(F)(F)I	inactive	–
Oc1ccc(Nc2ccccc2)cc1	–	3.97 µM (active)
CS(C)(=O)=O	inactive	–
FC1CC(F)(F)C(F)(F)C1(F)F (stereo not given)	inactive	–
O=C(O)C(F)(F)C(F)(F)C(F)(F)C(F)(F)C(F)(F)C(F)(F)C(F)(F)C(F)(F)C(F)(F)C(F)(F)C(F)(F)C(F)(F)F	–	4.75 µM (active) and 1.14 µM (active)
O=C(O)C=C(C(F)(F)F)C(F)(F)F	–	13.1 µM (active) and 22.2 µM (active)
